These results are taken from PubChem BioAssay (NCATS).

The structures appear in SMILES notation. Where “and” joins values, the source holds several entries; their conditions need not be identical. Equal entries are not always repeated. Results filed as inconclusive are left out. Calls of active or inactive are those of the source. Calls come from the whole dose curve; as a rule, active = well fitted curve in the direction sought with a large enough effect; inconclusive = small, poorly fitted or top-dose-only effect, or another doubt; inactive = no such curve, though single readings can be large; an effect the other way counts as inactive or inconclusive.
% is set by controls: 0 for no effect and ±100 for the full control effect; potency is the fitted concentration of half-maximal effect.
Note: nearly all actives have a fitted effect of over 70% in size.

One test in a line: Primary qHTS for inhibitors of nuclear receptor binding SET domain protein 2 (NSD2) in an isogenic RCH-ACV NSD2 p.E1099K mutant (9B) (AID 1645876). The conditions noted are these: RCH-ACV NSD2 E1099K (9B) viability, CellTiter-Glo, 72 h; series mostly up to 44.9 µM; activity change, negative = viability loss: at the top concentration. (In qHTS, concentration-response curves come from the screen itself.)
Turning to `CCCOc1ccc(CCc2nc3cc(-c4c(C)noc4C)ccc3n2CCN2CCOCC2)cc1`, the Potency is 8.33 µM (active).

`C=C1C(=O)OC2/C=C(\C)CC/C=C(\C=O)C(OC)C(OC(=O)C(C)CC)C12` (stereo not given): the Potency is 7.13 µM (active).

On to `Cc1nc(NC(=O)N2CCCC2C(N)=O)sc1-c1ccnc(C(C)(C)C(F)(F)F)c1` (stereo not given), for which the Potency was 2.35 µM (active).

Take `C=C1CO[C@@]2(O[C@H]3CC4C5CC=C6C[C@@H](O)C[C@@H](O[C@@H]7OC[C@H](O)[C@H](O[C@@H]8OC[C@@H](O)[C@H](O)[C@H]8O)[C@H]7O[C@@H]7O[C@@H](C)[C@H](OC(C)=O)[C@@H](OC(C)=O)[C@H]7OC(C)=O)[C@]6(C)C5CC[C@]4(C)[C@@H]3[C@@H]2C)[C@@H](O)[C@H]1OC1OC(C)C(O)C(O)C1O` (stereo not given in full): the Potency is 2.18 µM (active).

Regarding `COc1cc(NC(=O)c2cc(C3CC3)on2)c(OC)cc1Cl`, the “activity change, negative = viability loss” value is -9.47% (inactive).

Consider `CCC[C@H](N[C@H]1CCc2cc(F)cc(F)c2C1)C(=O)Nc1cn(C(C)(C)CNCC(C)(C)C)cn1`, for which the Potency was 16.3 µM (active) and 13.2 µM (active).

The nature of another test: Primary qHTS for inhibitors of nuclear receptor binding SET domain protein 2 (NSD2) in an RCH-ACV wild type WT cells (2C) (AID 1645877). The conditions noted are these: RCH-ACV (leukaemia line) NSD2 WT (2C) viability, CellTiter-Glo, 72 h; series mostly up to 44.9 µM; activity change, negative = cell killing: at the top concentration.
For the compound `C=C(C)C(=O)OC1CC2(C)OC(=CC2=O)C(=C)CC2OC(=O)C(=C)C12` (stereo not given), the Potency is 0.253 µM (active).

For the compound `O=C(NCCCc1ccccc1)c1cccc(-c2cc(O)c3ncccc3c2)c1`, the Potency is 3.65 µM (active).

Consider `Cc1sc2c(c1C)C(c1ccc(Cl)cc1)=N[C@@H](CC(=O)Nc1ccc(OCCOCCOCCOCCNc3cccc4c3C(=O)N(C3CCC(=O)NC3=O)C4=O)cc1)c1nnc(C)n1-2` (stereo not given in full), for which the Potency is 3.2 nM (active) and 14.8 nM (active).

`CN(C)C(=O)COC(=O)c1cc(-c2ccc(C3CCNCC3)cc2)c2ccc(-c3ccc(C(F)(F)F)cc3)cc2c1`: the Potency is 4.59 µM (active).

For `O=C(Nc1nc2cc(C(F)(F)F)cc(NC3CC3)n2n1)c1cccnc1`, the Potency is 1.83 µM (active).

As to `CC(=O)NC[C@H]1CN(c2ccc(N3CCSCC3)c(F)c2)C(=O)O1`, the “activity change, negative = cell killing” value is -13.4% (inactive).

As to `CC[N+]1(C/C2=C/CCCCCC2)CCC(NC(=O)C2c3cc(Cl)ccc3Oc3ccc(Cl)cc32)CC1` (stereo not given), the Potency is 18.3 µM (active).

As for `CC(C)/C=C1\NC(=O)C(C(C)C)n2c1nc1ccccc1c2=O` (stereo not given), the “activity change, negative = cell killing” value is -11.8% (inactive).

`C=C(C)C(=O)OC1CC(CO)CCC/C(CO)=C/C2OC(=O)C(=C)C21` (stereo not given): the Potency was 2.01 µM (active).

`CC(C)(C)Oc1ccc(OCC2Cc3ccccc3CN2C(=O)c2cccc3ccccc23)cc1` (stereo not given): the “activity change, negative = cell killing” value is 4.57% (inactive).

On to `Cc1nc2ccc(-n3ncc(C(=O)c4cc5ccccc5[nH]4)c3N)cc2[nH]1`, for which the Potency is 7.28 µM (active) and 4.17 µM (active).

On to `C=C1CC[C@@H]2[C@](C)(CO)[C@H](O)CC[C@@]2(C)[C@@H]1CC(=O)C1=CCOC1=O`, for which the “activity change, negative = cell killing” value is -40.2% (inactive).

On to `CC(C)NCCCn1c(Sc2cc3c(cc2I)OCO3)nc2c(N)ncnc21`, for which the Potency is 0.325 µM (active).

As for `Cc1ccc(C(C)C)c(O[C@@H]2O[C@H](CO)[C@@H](O)[C@H](O)[C@H]2O)c1`, the “activity change, negative = cell killing” value is -17.3% (inactive).

Consider `C=C1C(=O)O[C@@H]2/C=C(\CO)CC/C=C(/C=O)C[C@H](O)[C@@H]12`, for which the Potency was 4.09 µM (active).

As for `OC1C=C2C3CN(Cc4cc5c(cc43)OCO5)C2CC1O` (stereo not given), the Potency was 7.28 µM (active).

Regarding `CC1(C)CC[C@]2(C(=O)O)[C@H](O)C[C@]3(C)C(=CCC4[C@@]5(C)CC[C@H](O[C@@H]6O[C@H](CO[C@@H]7OC[C@H](O)[C@H](O)[C@H]7O[C@@H]7OC[C@H](O)[C@H](O)[C@H]7O)[C@@H](O)[C@H](O)[C@H]6O)C(C)(C)C5CC[C@]43C)[C@@H]2C1` (stereo not given in full), the activity change, negative = cell killing was -24.5% [at 9.23 µM] (inactive).

In the case of `C=C1CC2OC(=O)C(COC)C2C(OC(=O)/C(C)=C\C)CC2(C)OC1=CC2=O` (stereo not given), the Potency is 2.26 µM (active).

`Cc1ccc(-c2c(C(=O)CCl)n(CCCO)c3ncnc(N)c23)cc1`: the Potency was 23 µM (active).

With `Cc1ccc(NC(=O)c2ccc(CN3CCNCC3)cc2)cc1Nc1nccc(-c2cccnc2)n1`, the Potency was 18.3 µM (active) and 14.8 µM (active).

Consider `Cc1nc(C(=O)N2CCC[C@H]2Cc2nnc(-c3ccccc3)o2)c(-c2ccccc2F)s1`, for which the “activity change, negative = cell killing” value was -25.2% (inactive).

`O=C1Nc2nc(-c3c(O)cccc3OCC3CC3)cc([C@@H]3CCCNC3)c2CO1`: the Potency was 5.15 µM (active).

With `O=S(=O)(NCc1ccccn1)c1ccc(Br)c2ccccc12`, the “activity change, negative = cell killing” value is -22.2% (inactive).

Take `C=C1C(=O)OC2/C=C(\COC(C)=O)CC/C=C(\C=O)CC(OC(=O)C(C)CC)C12` (stereo not given): the Potency is 2 µM (active).

`C[C@H]1CC[C@@]2(OC1)O[C@H]1CC3C4CC[C@H]5C[C@@H](O)CC[C@]5(C)C4=CC(=O)[C@]3(C)[C@H]1[C@@H]2C` (stereo not given in full): the “activity change, negative = cell killing” value is -25.4% [at 17.3 µM] (inactive).

For the compound `CC(C)S(=O)(=O)Nc1ccc(F)c(C(=O)c2c[nH]c3ncc(-c4cccnc4)cc23)c1F`, the Potency is 4.59 µM (active).

As for `O=C(c1ccccc1)c1c(O)cc(O)cc1O[C@@H]1O[C@H](CO)[C@@H](O)[C@H](O)[C@H]1O`, the “activity change, negative = cell killing” value was -17.5% (inactive).

As for `Cc1cc(NC(=O)c2cccc(NC(=O)/C=C/CN(C)C)c2)ccc1Nc1nccc(-c2cccnc2)n1`, the Potency was 4.59 µM (active).

With `COc1ccccc1S(=O)(=O)Nc1ccc2c(c1)CN(C)C(=O)N2`, the Potency was 1.63 µM (active).

Regarding `Cn1ccc(NC(=O)c2cc(Oc3ccc(C(=O)N4CCC4)c(F)c3)c3c(c2)OC(C)(C)C3)n1`, the “activity change, negative = cell killing” value was -30.8% (inactive).

Turning to `COc1cc2c(NC3CCN(C(C)C)CC3)nc(N3CCC(F)(F)CC3)nc2cc1OCCCN1CCCC1`, the Potency was 11.5 µM (active).

As to `CN1c2c(nc(N)[nH]c2=O)NC[C@@H]1CNc1ccc(C(=O)N[C@@H](CCC(=O)O)C(=O)O)cc1`, the “activity change, negative = cell killing” value was -8.82% (inactive).

Consider `CCc1cc(C(N)=O)ccc1-n1nc(C(C)C)c2c(-n3cnc(-c4cnn(C)c4)c3)ccnc21`, for which the Potency is 1.05 µM (active).

Turning to `CCCOc1ccc(CCc2nc3cc(-c4c(C)noc4C)ccc3n2CCN2CCOCC2)cc1`, the Potency is 8.33 µM (active).

For the compound `C=C1C(=O)OC2/C=C(\C)CC/C=C(\C=O)C(OC)C(OC(=O)C(C)CC)C12` (stereo not given), the Potency was 2.84 µM (active).

For `Cc1nc(NC(=O)N2CCCC2C(N)=O)sc1-c1ccnc(C(C)(C)C(F)(F)F)c1` (stereo not given), the Potency is 2.63 µM (active).

Regarding `C=C1CO[C@@]2(O[C@H]3CC4C5CC=C6C[C@@H](O)C[C@@H](O[C@@H]7OC[C@H](O)[C@H](O[C@@H]8OC[C@@H](O)[C@H](O)[C@H]8O)[C@H]7O[C@@H]7O[C@@H](C)[C@H](OC(C)=O)[C@@H](OC(C)=O)[C@H]7OC(C)=O)[C@]6(C)C5CC[C@]4(C)[C@@H]3[C@@H]2C)[C@@H](O)[C@H]1OC1OC(C)C(O)C(O)C1O` (stereo not given in full), the Potency is 2.18 µM (active).

As for `COc1cc(NC(=O)c2cc(C3CC3)on2)c(OC)cc1Cl`, the “activity change, negative = cell killing” value is -12.3% (inactive).

Regarding `CCC[C@H](N[C@H]1CCc2cc(F)cc(F)c2C1)C(=O)Nc1cn(C(C)(C)CNCC(C)(C)C)cn1`, the Potency was 13.2 µM (active).
